Compound activity deposited in PubChem BioAssay by several laboratories.
The list is not random: actives were taken first. Their share in the collection is about 27%.
CYP2C9 inhib: blockers of cytochrome P450 2C9 activity – biochemical, luminescence, ADME assay, primary screen | 96,000 compounds, 20% hits | P11712 | inhibition, % at 5 µM | CYP2C9 Supersomes, luciferin-H conversion;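 active means blocking of liver enzyme CYP2C9 beyond about 50% at 5 µM, limit read from the data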
Target sequence (P11712 whole entry, looked up): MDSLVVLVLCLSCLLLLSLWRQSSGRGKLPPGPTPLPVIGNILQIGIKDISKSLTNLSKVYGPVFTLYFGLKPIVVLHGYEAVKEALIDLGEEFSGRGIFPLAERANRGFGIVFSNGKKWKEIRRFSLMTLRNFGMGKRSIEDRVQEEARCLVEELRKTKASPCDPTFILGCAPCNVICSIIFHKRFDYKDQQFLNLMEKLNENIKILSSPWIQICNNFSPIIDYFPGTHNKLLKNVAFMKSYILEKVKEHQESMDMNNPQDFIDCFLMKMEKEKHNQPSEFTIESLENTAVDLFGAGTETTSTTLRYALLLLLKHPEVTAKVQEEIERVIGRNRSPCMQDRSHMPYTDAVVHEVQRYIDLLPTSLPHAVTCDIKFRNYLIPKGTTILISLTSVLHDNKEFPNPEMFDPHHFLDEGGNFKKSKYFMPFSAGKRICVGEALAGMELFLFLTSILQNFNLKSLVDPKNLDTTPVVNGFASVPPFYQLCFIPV
CYP2C19 act: human CYP2C19 activators, primary screen, biochemical, luminescence. recombinant CYP2C19, luciferin-H EGE luminescence; active compounds read high; 0 = fully inhibited enzyme, 1 = untreated enzyme. activation factor at 5 µM. 96,000 tested, under 10 active. Cytochrome P450 2C19 (Homo sapiens), P33261;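 active means activation factor of at least 2 at 5 µM in the primary screen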;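 further: 0 = wells with 2.5 mM tranylcypromine and 1 = vehicle-only wells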
CYP2C9 activ: human CYP2C9 activators, primary screen, biochemical, luminescence; Cytochrome P450 2C9 (Homo sapiens), P11712; recombinant CYP2C9, luciferin-H conversion; active compounds read high; factor 1 = untreated enzyme, 0 = blocked; activation factor at 5 µM; 96,000 compounds, 1.4% hits; AID 1024, 2008;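 active means activation factor of 2 or more for CYP2C9 at a 5 µM dose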;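 further: 0 = sulfaphenazole-blocked wells and 1 = vehicle-only wells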
Cav32 inh: Cav3.2 calcium influx blockers – cell-based, Fluo-4 calcium fluorescence, FDSS, MLSMR library, primary screen; Voltage-dependent T-type calcium channel subunit alpha-1H (Homo sapiens), O95180; Cav3.2-expressing cells; active compounds read low; B-score at 10 µM; 100,000 compounds, 4% hits; AID 449739, 2010;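 active means single-dose well whose peak fluorescence ratio is a statistical outlier from its plate by either plate-standardised score or position-corrected B-score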
CYP2C19 inhib: blockers of cytochrome P450 2C19 activity – biochemical, luminescence, ADME assay, primary screen; P33261; CYP2C19 Supersomes, luciferin-H EGE luminescence, 30 min; inhibition, % at 5 µM; 96,000 compounds, 21% hits; AID 778, 2007;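 active means CYP2C19 inhibition above a set limit at 5 µM in the primary screen, cut at about 50% in these data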;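 further: plate controls were negative control wells for no effect and 2.5 mM tranylcypromine positive control for full effect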
* = called active by the depositor; . = no result given.

SMILES	CYP2C9 inhib	CYP2C19 act	CYP2C9 activ	Cav32 inh	CYP2C19 inhib
CCOC(=O)C(C)n1cnc2c(nnn2-c2ccc(C)cc2)c1=O (centres undefined)	15.7	1	0.8	0.95	2.5
Cc1ccc(NC(=O)Nc2ccc(F)cc2)nc1	10.6	0.4	0.9	0.0678	57.0*
CC(=O)Nc1ccc(NC(=O)COC(=O)Cc2cccs2)cc1	9.9	0.9	0.9	0.417	10.8
CCOc1ccc(N(CC(=O)NCc2cccc(OC)c2)S(=O)(=O)c2c(C)noc2C)cc1	20.7	0.4	0.8	-4.65	59.6*
Cc1ccc(C(=O)CCC2CCCCC2=O)cc1 (centres undefined)	42.5	0.2	0.6	0.677	83.8*
Cc1ccc(CNc2nc(C)nc3sc4c(c23)CCC4)cc1	42.8	0.9	0.6	-0.176	9.3
Nc1ccc2oc(=O)c3ccccc3c2c1	24.0	0.4	0.8	.	59.2*
CCn1cc(C(=O)N2CCCC2)c(=O)c2cc(S(=O)(=O)N3CCOCC3)ccc21	4.2	1.1	1	0.26	-11.4
CC(=O)Nc1cc(C(=O)OC(C(=O)c2ccccc2)c2ccccc2)ccc1C (centres undefined)	60.1*	0.4	0.4	.	59.1*
Cn1c2c(c3ccccc31)CC/C2=N\O	16.6	0.2	0.8	1.65	79.0*
COc1cccc(NC(=O)CSc2ncnc3c2oc2ccccc23)c1	7.4	0.9	0.9	-0.131	6.2
O=C1CC(N2CCOCC2)C(=O)N1CCc1ccccc1 (centres undefined)	10.5	0.7	0.9	-0.287	27.4
CC(C)(C)C(=O)NCCCc1nc2ccccc2n1CCCOc1ccc(Cl)cc1	84.5*	0.6	0.2	-6.68*	42.3
CC#CCN1c2ccccc2[C@]23C[C@@H](C(=O)OC)N(C(C)=O)C2=NC(C(=O)OC)=C(C(=O)OC)[C@H]13	.	.	.	2.61	.
CC(C)CCNC(=O)c1ccc2c(c1)ncn2C1CCCCC1	33.1	0.9	0.7	0.797	12.8
CCOc1ccccc1NC(=O)CCN1CCN(S(=O)(=O)c2ccc(Br)cc2)CC1	36.0	0.4	0.6	.	62.7*
COc1ccccc1S(=O)(=O)Cc1ccc(C(=O)NCc2ccc3c(c2)OCO3)o1	74.6*	0.4	0.3	1.45	61.0*
COc1ccc(-c2noc(CCC(=O)N3CCC(C)CC3)n2)cc1	28.2	0.9	0.7	-0.0509	9.6
CCN(CC)C(=O)COc1ccc(Br)cc1Cl	25.7	0.2	0.7	-0.997	81.7*
CC1=C(C#N)C(=O)OC(C)(C)C1	-18.2	1.1	1.2	0.0353	-14.2
O=c1[nH]c(=S)ccn1C1OC(CO)C(O)C1O (centres undefined)	.	.	.	-1.72	.
Cc1ccc(NC(=O)c2ccnc(C(C)(C)C)c2)cc1	.	.	.	-0.474	.
CCCOc1cccc(C(=O)Nc2cc(NC(=O)c3ccco3)ccc2OC)c1	41.8	0.3	0.6	-6.4*	71.0*
C/C(=N\Nc1nc2c(s1)CCCC2)c1ccccc1	81.7*	0.3	0.2	-0.199	71.8*
CC1CCC2(CC1)N=C(N)Nc1nc3ccccc3n12 (centres undefined)	8.4	1	0.9	-0.289	0.3
SMILES	CYP2C9 inhib	CYP2C19 act	CYP2C9 activ	Cav32 inh	CYP2C19 inhib
O=C(NCCc1ccccc1)C1CCCN1S(=O)(=O)c1ccc(F)cc1 (centres undefined)	.	.	.	1.23	.
CCOC(=O)Nc1cc(C)ccc1OC	-30.5	1	1.3	-1.14	-4.5
COc1ccc(C(C(=O)NC2CCCC2)N(Cc2ccc(F)cc2)C(=O)c2ccn[nH]2)cc1OC (centres undefined)	-0.3	0.7	1	1.05	33.4
Clc1ccccc1-c1nn2c(COc3ccccc3)nnc2s1	81.6*	0.1	0.2	-1.16	94.9*
O=C(CCN1C(=O)S/C(=C\c2ccccc2)C1=O)Nc1ccc(S(=O)(=O)Nc2nccs2)cc1	64.7*	0.7	0.4	.	29.1
CCOC(=O)C1C(=O)CC(C)(O)C(C(=O)OCC)C1c1cc(Br)ccc1OC (centres undefined)	31.8	0.7	0.7	-1.03	28.8
COc1cc(NC(=O)C2CCCN2C(=O)OCc2ccccc2)cc(OC)c1 (centres undefined)	13.5	0.7	0.9	-0.434	32.1
S=C(NCc1ccccn1)Nc1ccc(Cl)cc1Cl	3.6	0.3	1	0.136	65.8*
CCCCN1C(=O)c2ccc(C(=O)Nc3c(N)n(CCCC)c(=O)n(C)c3=O)cc2C1=O	56.5*	0.9	0.4	0.286	8.5
Cc1csc(NC(=O)C2CCCN(S(=O)(=O)c3ccc4c(c3)oc(=O)n4C)C2)n1 (centres undefined)	49.0	0.5	0.5	0.963	51.6*
Cc1cc(C)n2c(Br)c(CSc3nc4ccccc4o3)nc2n1	12.8	0.8	0.9	-1.7	17.0
Clc1ccc(Cc2nc(-c3cccnc3)no2)cc1	40.3	0.5	0.6	-1.3	54.2*
CCc1ccc(N(CC(=O)O)S(=O)(=O)c2c(C)noc2C)cc1	25.3	1	0.7	-1.92	-1.8
Cc1nn(-c2cc(N3CCCC3)ccc2[N+](=O)[O-])c(=O)c2ccccc12	8.1	0.8	0.9	0.607	24.4
Cc1ccc(SCC2CNc3nc4ccccc4c(=O)n32)c(C)c1 (centres undefined)	3.9	0.9	1	2.1	14.2
CC(=O)c1cc(C)ccc1OC(=O)c1ccco1	-6.8	1	1.1	0.358	1.8
CC1(C)NC(=O)N(CC(O)CN2CCCCC2)C1=O (centres undefined)	-0.3	1	1	.	-2.5
CN(C)S(=O)(=O)CC12CCC(CC1=O)C2(C)C (centres undefined)	-7.7	0.8	1.1	1.01	23.1
CSc1ccccc1NC(=O)Nc1ccc(F)c(Cl)c1	-0.3	1	1	-1.55	-3.9
CCCCN(CCCC)c1nc2ccccc2nc1NS(=O)(=O)c1ccc(NC(C)=O)cc1	64.2*	0.5	0.4	0.366	48.3
COc1cc(OC)c(C2N(c3ccc(Cl)cc3)C(=O)C3CCCN32)cc1OC (centres undefined)	35.9	0.7	0.6	-0.516	29.9
COc1ccc2nc(N3CCCC3)c(C#N)cc2c1	24.9	1	0.8	-3.56*	3.4
CCCCn1nnnc1SCC(=O)Nc1ccc(N(C)C)cc1	21.3	0.5	0.8	2.25	52.8*
CCNS(=O)(=O)c1ccc(Br)c(OC)c1	-115.7	0.7	2.2*	0.433	29.3
